# Out of some 320,000 compounds screened, about 22,000 (6.9%) were called active. Not shown: some 27% with an inconclusive outcome. The full list was thinned out, with actives kept by preference. A number with no mark means an inactive call. Calls come from the whole dose curve; as a rule, active = well fitted inhibition curve with a large enough effect; inconclusive = small, poorly fitted or top-dose-only effect, or another doubt; inactive = no such curve, though single readings can be large or run the other way.
# Experiment: Primary qHTS for delayed death inhibitors of the malarial parasite plastid, 96 hour incubation
# Conditions: P. falciparum luciferase reporter growth; series mostly up to 28.7 µM; activity change, negative = inhibition: at the top concentration
# Procedure, shortened: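 Parasite growth measured via integrated firefly luciferase reporter in P. falciparum. Infected erythrocytes at 2% hematocrit, 0.05% parasitemia final were treated 96 hours at 37 C under 5% CO2, and luminescence was read.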
# % is set by controls: 0 for no effect and ±100 for the full control effect; potency is the fitted concentration of half-maximal effect.
SMILES,"activity change, negative = inhibition [%]",Potency
O=C(CSc1nnc(-c2ccccc2)o1)N1CCOCC1,16.5,
O=C(NCCCN1CCOCC1)c1ccccc1NS(=O)(=O)c1ccc(F)cc1,26.6,
COc1ccc(C2CC(c3cccs3)=NN2C(=O)COC(=O)c2cc3ccccc3cc2O)cc1OC (centres undefined),0,
CN(C)S(=O)(=O)N1CCC(Oc2cccc(C(=O)NCCCC3CCCC3)c2)CC1,22,
Cc1ccc(S(=O)(=O)Nc2nc(N)n(-c3ccccc3)n2)cc1,-1.37,
Cc1ccc(CN(Cc2cccnc2)C(=S)Nc2cccc(Cl)c2C)cc1,-17.2,
CCOc1ccccc1N1C(=O)CC(Sc2nccc(C)n2)C1=O (centres undefined),-19.9,
CC(C)(C)c1ccc(C(=O)N2CCC(C(=O)N3CCCCC3)CC2)cc1,-25.9,
Cc1cc2c(cc1S(=O)(=O)CCC(=O)NCc1ccccc1)OCC(=O)N2,3.56,
C=CCn1c(SCC(=O)NC)nnc1C12CC3CC(CC(C3)C1)C2,,11.7 µM (active)
Cc1cc(-c2ccc(S(=O)(=O)N3CCc4ccccc4C3)s2)on1,40.7,
COc1ccc(C)cc1N(CC(=O)NC(C)c1ccccc1)S(C)(=O)=O (centres undefined),169,
Cc1cccc2cc3c(N)c(C(=O)N4CCCc5ccccc54)sc3nc12,,11.7 µM (active)
Cc1ccc(NC2CCCN(C(=O)CCc3cn[nH]c3)C2)cc1C (centres undefined),32,
COc1cccc(-c2noc(C3CCCN(C(=O)c4ccc(F)cc4)C3)n2)c1 (centres undefined),84,
COCC1CCCN(C(=O)c2ccc3oc(C(C)C)nc3c2)C1 (centres undefined),-11.9,
CC(=O)c1ccc(NC(=O)C2CC(=O)Nc3nc4ccccc4n32)cc1 (centres undefined),5.37,

SMILES,"activity change, negative = inhibition [%]",Potency
Cc1ccc(S(=O)(=O)NCCC(=O)Nc2ccc(C)c(Cl)c2)cc1C,-21.6,
CCOC(=O)c1[nH]ncc1CN1CCCC(C(=O)c2ccc(OC)cc2C)C1 (centres undefined),,8.28 µM (active)
O=C(NCc1cccnc1)Nc1ccccc1F,2.75,
CC(=O)Nc1ccc(OCC(O)CN2CCN(c3ccccc3Cl)CC2)cc1 (centres undefined),,3.7 µM (active)
O=C(O)CCCC(=O)N1N=C(c2ccco2)CC1c1ccco1 (centres undefined),-25.2,
O=C(Nc1cccc([N+](=O)[O-])c1)Nn1cnnc1,-1.29,
CCn1cc(C(=O)N[C@@H](C)C(=O)NCCO)c(=O)c2cc3c(cc21)OCO3,39.3,
COc1cc(C(=O)N[C@@H](C)C(=O)NCc2ccco2)cc(OC)c1OC,16,
COc1ccc(/C=C/C(=O)N2CCCC2)cc1OC,0,
O=C(NCCCN1CCCCCC1)c1ccc(N2CCCC2=O)cc1,,2.33 µM (active)
CCOc1c(OC)cccc1C(=O)NCC1(c2ccccc2)CCCC1,8.63,
CCOc1ccc(NC(=O)CSc2nncn2C)cc1,30.9,
Cc1ccc(CCN2CC(C(=O)NCCc3ccccc3)CC2=O)cc1 (centres undefined),68.2,
O=C(NCc1ccccc1Cl)C1CCN(S(=O)(=O)c2cccc3nonc23)CC1,-7.24,
Cc1ccc(Nc2nnc(SC(C)C(=O)NC3CC3)s2)cc1 (centres undefined),,14.7 µM (active)
CC(=O)N[C@@H](C)C(=O)N1CCC(n2nccc2NC(=O)CCCc2ccccc2)CC1,-4.67,
O=C(COc1ccc(S(=O)(=O)N2CCOCC2)cc1Cl)N1CCOCC1,-9.66,

# Source: PubChem BioAssay AID504834 (National Center for Advancing Translational Sciences (NCATS), 2011)
